# The list is not random: actives were taken first. Their share in the collection is about 3.7%.
# rRNA inh HTS = selective bacterial rRNA inhibition in E. coli; E. coli WT GFP vs humanized-ribosome RFP mutants, fluorescence, 24 h; stronger effect = lower value; DMSO median 0, no signal -100; GFP signal change (wild-type ribosome), % (concentration not given with the values); hit rate 1.6% among 350,000; AID 720706;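 active = significant combined selectivity score with lowered wild-type GFP, culture density cut under 30%, mutant RFP and density less affected; inactive = any of these conditions unmet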
# MLL AF4-AF9 inh = MLL-AF4/AF9 protein interaction inhibition; inhibition, % at 10 µM; AlphaScreen, biotin-AF4 peptide binding to FLAG-AF9; AID 651704; hit rate 0.47% among 350,000; P42568;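 active = every replicate reaching a set inhibition limit, whatever the replicate mean, cut at about 25% in these data; inconclusive = mean inhibition reaches that limit but some replicates miss it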;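 also: 0% = plate neutral control median and 100% = total signal loss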
# Wnt act = activators of Wnt/beta-catenin signaling; Wnt/beta-catenin reporter cell assay, activator, plate reader; activation, % at 9.35 µM; hit rate 1.2% among 300,000; in the data active = activation above about 30%, passing the limit was not always enough; inconclusive = no clear call, values can overlap the other calls;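 also: 0% = neutral control wells and 100% = positive control wells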
# esBAF inh = blocks esBAF chromatin remodeling in mouse ES cells | Bmi1-luciferase knock-in reporter, 24 h; 100% = twice the neutral-well signal | reporter increase, % at 12.5 µM | hit rate 2% among 350,000; in the data active = activation above about 40%; inconclusive = no clear call, values can overlap the other calls;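 also: 0% = median of the plate's neutral control wells and 100% = double that signal; a rise in the Bmi1 reporter signal indicates esBAF inhibition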
# MITF act = MITF TRPM1 promoter activation in melanoma cells; SK-MEL-5 TRPM1-promoter luciferase, 24 h; % of positive control, neutral wells = 0; activation, % at 12.5 µM; hit rate 0.75% among 300,000; AID 588334;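 active = mean activation of at least 80% with every replicate also reaching 80%; inconclusive = mean reaches 80% but some replicate falls short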;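 also: 0% = neutral control wells and 100% = parthenolide positive control wells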
# * marks the source's active call; other numbers are inactive results; ? = inconclusive; nt = not tested or not shown.
SMILES,rRNA inh HTS,MLL AF4-AF9 inh,Wnt act,esBAF inh,MITF act
Cc1ccc(C2(CCNCc3ccco3)CCOC(C(C)C)C2)cc1 (stereo not drawn),1,-14,0,0,-16
COC(=O)c1ccccc1N=Nc1c(C)noc1C,-28*,nt,3,nt,-1
CCOC(=O)C(=Cc1ccc(OCc2ccc([N+](=O)[O-])cc2)c(OC)c1)C(=O)OCC,nt,nt,nt,nt,-2
COC(=O)C1=C(C)Nc2ncnn2C1c1ccc(OCc2ccccc2)cc1 (stereo not drawn),nt,nt,nt,2,-3
CCOC(=O)CN(C(=O)CSc1nnc(CNc2ccc(C)cc2C)o1)c1ccccc1,-23*,nt,-2,7,-6
CC=Cc1ccc2n(c1=O)C[C@H]1[C@H](CO)[C@@H](C(=O)Nc3nccs3)N(C(=O)CC)[C@@H]21 (mixture of isomers),2,-2,nt,-6,nt
NCC[C@H](O)C(=O)N[C@@H]1C[C@H](N)[C@@H](O[C@H]2O[C@H](CN)[C@@H](O)[C@H](O)[C@H]2O)[C@H](O)[C@H]1O[C@H]1O[C@H](CO)[C@@H](O)[C@H](N)[C@H]1O,nt,62*,2,-6,5
COc1ccc(C(=O)OCc2cc(=O)oc3cc(C)ccc23)cc1S(=O)(=O)N1CCOCC1,-1,2,3,17,nt
Cn1cc(SCC(=O)Nc2nccs2)c2ccccc21,-5,2,26,68*,nt
Cn1cnc(S(=O)(=O)N2CC[C@@H]3[C@H](CO)Nc4ccc(C#Cc5cccc(F)c5)cc4[C@@H]32)c1,-7,nt,nt,7,nt
CCOc1ccccc1C(=O)Nc1ccc(NC(=O)c2ccccc2)cc1,5,-3,-2,-3,19
O=C(NCCc1c[nH]c2ccccc12)/C(=C/c1cccnc1)NC(=O)c1ccccc1,-1,7,10,nt,-9
Cc1cccc(CN(C)C[C@@H]2Oc3ncc(C#Cc4ccccc4)cc3C(=O)N([C@H](C)CO)C[C@@H]2C)c1,-13,8,nt,-7,nt
Cc1ccc(OC(=O)Nc2ccccc2)cc1,2,-12,23,50*,?
C=CCC1(NCc2ccco2)CCN(CC)CC1,nt,nt,-7,nt,11
Cc1cc(C)cc(Cn2cc(CN3CC(N4CCN(CCN(C)C)CC4)CS3(=O)=O)nn2)c1 (stereo not drawn),5,5,-4,nt,nt
CCOC(=O)c1c(C)oc2c1C(=O)c1ccccc1C2=O,-7,-5,1,49*,-95
O=C(NCc1ccc(F)cc1)c1cccs1,5,-2,0,-5,2
COc1ccc(CNc2ccc([N+](=O)[O-])cn2)cc1,14,0,21,63*,70
O=C(Nc1scc(-c2ccccc2)c1C(=O)O)c1ccco1,nt,nt,10,27,13
Cc1cccc(OCC(=O)Nc2sc3c(c2C#N)CCC3)c1,16,2,-2,84*,74
CC(=O)c1c(C)[nH]c(C(=O)COC(=O)C2CC2)c1C,17,0,2,5,14
Cc1cc(Br)ccc1NC(=O)c1ccco1,-22*,-9,6,22,nt
CC(C)(C)c1csc(N/N=C/c2ccc(O)cc2)n1,-37,8,11,?,97*
Cc1ccc2oc(C(=O)Nc3nnc(CC(C)C)s3)c(C)c2c1,14,-2,0,nt,26
SMILES,rRNA inh HTS,MLL AF4-AF9 inh,Wnt act,esBAF inh,MITF act
CCOC(=O)c1cnc2ccc(C)cc2c1Sc1ccccc1,nt,nt,-3,54*,35
COc1ccc(NC(=O)COC(=O)c2ccc(C)c(S(=O)(=O)N3CCCCC3)c2)cc1,-3,1,-4,0,-3
CC(OC(=O)CN1C(=O)c2ccccc2C1=O)C(=O)NCc1ccccc1 (stereo not drawn),8,-3,1,nt,-8
COc1cccc(CN2CCC2(C)C(=O)Nc2ccc(Cl)c(Cl)c2)c1F (stereo not drawn),-6,-8,-1,-9,nt
O=C(c1nnc(-c2ccncc2)o1)c1ccccc1Cl,10,nt,35*,2,-1
COc1cc(OC)cc(C(=O)Nc2ccc(-n3cnnn3)c(C)c2)c1,-15,-3,-1,nt,108*
N#C/C(=C\c1ccc(N2CCOCC2)o1)c1ccccc1,13,-43,1,94*,87*
O=C(Nc1ccc2c(c1)OCCO2)c1ccc(Br)o1,nt,nt,55*,17,48
